# Test results reported in ChEMBL document CHEMBL4513216, “Probing the Open Global Health Chemical Diversity Library for Multistage-Active Starting Points for Next-Generation Antimalarials” (ACS Infect Dis, 2020).
# In all, about 68,000 compounds went through this assay and about 2,700 (4%) showed an effect of 50% or more. This is one part of a sample in which strong results are shown more often than they occur.
# System: Plasmodium berghei
# Test: Screen against P. berghei liver stage (PbLuc), transformed with Luciferase, at 2uM
# Format: functional, HepG2
# Settings: tested at 2 uM
row,SMILES,INHIBITION [%]
1,CCn1cnnc1C1CCN(C(=O)c2ccc3ccccc3n2)CC1,-6.48
2,COC(=O)[C@H](C)NC(=O)Cc1c(C)nc2c(c1C)c(=O)[nH]n2C,-7.03
3,CCn1ccc(NC(=O)C2CCC(=O)N2Cc2ccc(C)o2)n1 (centres undefined),45.14
4,CCn1cnnc1C1CCN(C(=O)c2cccc(OC)c2OC)CC1,66.2
5,CCn1cc(CN2CCCC(c3[nH]ncc3-c3ccc(C)cc3)C2)cn1 (centres undefined),-20.72
6,O=C(NCc1cccnc1N1CCCCC1)c1ccc2cc[nH]c2c1,15.75
7,Cc1cc(N(C)C)nc(NC2CCc3nc(C)nn3C2)n1 (centres undefined),13.28
8,O=C1C[C@H]2[C@@H](CCN2C(=O)Cc2cccs2)N1Cc1cccnc1,55.7
9,CCc1nccn1C1CCCN(C(=O)c2ccc3c(c2)OCCO3)C1 (centres undefined),-14.17
10,CCOCCCNc1ncc(-c2cccc(F)c2)c(-c2nccn2C)n1,55.72
11,Fc1ccc(CNCc2nnc3n2CC(C(F)(F)F)CC3)cc1 (centres undefined),0.85
12,Cc1ccc(CN2CC[C@H]3[C@H](CO[C@H]3CN(C)C)C2)o1,-0.69
13,Nc1nccnc1CC1CCCN(Cc2ccnc3ccccc23)C1 (centres undefined),13.02
14,CC(C)C(CNC(=O)CCn1cncn1)N1CCc2ccccc2C1 (centres undefined),16.98
15,O=C1N(Cc2ccccc2)C[C@H]2CN(Cc3ccccc3Cl)CCN12,64.44
16,CCc1nnc2n1CCN(Cc1csc(-c3ccc(C)o3)n1)C2,58.49
17,COc1c(C2CCCN2C(=O)c2cc(C3CC3)on2)c(C)nn1C (centres undefined),-47.94
18,CN(Cc1cnn(C)c1)C(=O)C1COc2ccccc2C1 (centres undefined),-11.77
19,COCc1cccc(CNC(=O)c2c(C)noc2C(C)C)c1,49.9
20,CC(C)c1nc(CN2CCCC2Cn2cccn2)no1 (centres undefined),-97.56
21,O=C(NCCn1ccnc1)N1CCN(Cc2ccsc2)CC1,-1.3
22,CN(C)C(=O)[C@@H]1CC[C@@H]2[C@@H](CCN2Cc2nccs2)O1,6.66
23,N#Cc1cccnc1N1CCN(C(=O)c2cccs2)CC1,23.76

row,SMILES,INHIBITION [%]
1,COCc1nc2nc(O)c3c(n2n1)NC(=O)CC3c1ccc(SC)cc1 (centres undefined),-19.97
2,Cc1cc(C)n(C2CN(CCc3ccccn3)C2)n1,-7.32
3,Cc1nccc(-c2ccccc2)c1C(=O)N1CC[C@](C)(O)C(C)(C)C1,48.93
4,CC(C)Nc1nc2c(c(N(C)C)n1)CCN(Cc1nccn1C)CC2,28.11
5,CCc1nnc(CNC(=O)CCC2CCCN(C)C2)s1 (centres undefined),52.47
6,CSc1ccc(C(CC(=O)O)NC(=O)c2cc(C)on2)cc1 (centres undefined),-70.44
7,CCn1c(CC2CCN(S(=O)(=O)c3cccc(C)c3)CC2)nn(C)c1=O,38.96
8,COC(=O)c1ccc(CN2CCC(c3n[nH]c(C)n3)CC2)s1,-54.89
9,Cc1cc(C(=O)N2CC[C@H]3C[C@H](c4ccncn4)O[C@@H]3C2)c(C)[nH]1,-16.33
10,CCCC(=O)N1CCC(c2cc3cccnc3c(O)n2)CC1,4.48
11,Cc1noc2ncc(C(=O)N3CCCC3c3cnn(C)c3)cc12 (centres undefined),26.71
12,c1cnc(-c2nn3c(CN4CCOCC4)nnc3s2)cn1,26.03
13,COc1cc(S(=O)(=O)N2CCc3ccc(Cl)cc32)cc(C(=O)O)c1OC,6.3
14,Cc1c(C(C)NC(=O)Nc2ccc(F)cc2F)cnn1C (centres undefined),-41.11
15,O=C1O[C@@H]2CN(c3cnccn3)C[C@@H]2N1CCCc1ccc(F)cc1,51.96
16,O=C(COc1ccccc1)NCCNC(=O)c1scnc1Cl,7.71
17,CCn1cc(S(=O)(=O)NCC(OC)c2cccc(Cl)c2)cn1 (centres undefined),31.78
18,O=C1NCCCCC1NS(=O)(=O)N1CCCCCC1 (centres undefined),-4.89
19,O=C(Nc1cccc(CNCc2csc(Br)c2)c1)C1CC1,-0.64
20,COc1ccc(C(=O)Nc2cc(CC(C)C)nn2C)cc1,19.35
21,CC(C)C1CN(Cc2nccn2C(C)C)CCC(=O)N1CC1CC1 (centres undefined),-17.17
22,COC(=O)c1cccc(C(=O)NCc2ccco2)n1,-15.05
23,CC(C)CN1CCNC(=O)C12CCN(S(=O)(=O)c1ccc(F)cc1)CC2,55.66

row,SMILES,INHIBITION [%]
1,CNC(=O)COc1ccccc1CNCc1c(C)noc1C,57.75
2,Nc1nc2c(c(N3CCCC(OCc4ccccn4)C3)n1)CCNCC2 (centres undefined),-24.7
3,Cn1cc(CNC(=O)c2cc3c(s2)CCCCC3)cn1,36.66
4,Cc1nc(CN2CCCN(C(=O)c3c(C)noc3C)CC2)cs1,3.38
5,COC(=O)CNC(=O)C12CCC(=O)N1c1cc(Cl)ccc1S2 (centres undefined),48.21
6,CS(=O)(=O)c1nccn1Cc1ccc(OC(F)F)cc1,-35.45
7,Cn1cc(C(=O)CC2CCCN2C(=O)c2cccc3ncccc23)cn1 (centres undefined),51.19
8,O=C(c1cccc(F)c1)N1CCc2ncc(Cn3cccn3)n2CC1,-39.07
9,CC(C)c1nc(C2CCCN(C(=O)Cn3ccccc3=O)C2)no1 (centres undefined),40.88
10,Cc1cccc(CCC(=O)N2CCOCC2c2c(C)n[nH]c2C)c1 (centres undefined),74.35
11,CC1CCN(C(=O)CN2CCC(c3n[nH]c(C4CC4)n3)CC2)CC1,-35.26
12,O=C(NCc1nnc2n1CCC2)c1ccc(Br)s1,22.39
13,CC(c1ccco1)N(C(=O)c1cc2c([nH]c1=O)CCCC2=O)C1CC1 (centres undefined),-8.3
14,COCCOc1ncccc1C(=O)Nc1ccc(-n2cncn2)c(F)c1,69.41
15,Cc1cnccc1N1CCCN(C(=O)CCCc2cn[nH]c2)CC1,9.17
16,CC(CCc1ccco1)NC(=O)Nc1cc(C(F)(F)F)c[nH]c1=O (centres undefined),57.95
17,Cc1cccc(CN2CCC23CCCNC3)n1 (centres undefined),20.51
18,c1ccn(Cc2nnc3n2CCCN(Cc2ccoc2)C3)c1,18.31
19,O=C(c1cccc2c1OCCO2)N1CCCCC1Cn1cccn1 (centres undefined),-46.81
20,O=C(NCCN1CCOCC1)NCc1ncc(-c2ccccc2)o1,24.89
21,CN(C)c1ncccc1NC(=O)COC1CCCC1,35.13
22,C[C@H]1C[C@@H]2CCN(C(=O)c3ccncc3)C[C@H]2O1,-15.25
23,CC(C)(CNC1CCCN(Cc2ccccc2F)C1)CN1CCOCC1 (centres undefined),18.22
